# This is a sample that favours compounds with a hit; in the whole collection about 7.8% have one here.
# Lassa entry inh – inhibitors of Lassa virus binding or cell entry; Lassa virus pseudotype entry inhibition, cell reporter; hit rate 1.2% among 300,000; Potency, µM (highest dose often 37.9 µM), inactives show at the highest dose activity change, negative = inhibition, actives largely listed as inhibitors; AID 540256; calls by dose curve; tested in HEK293 cells; note: potency is the fitted concentration of half-maximal effect; nearly all actives have a fitted effect of over 50% in size
# HCV inh – blocks hepatitis C virus; Huh7.5.1 HCVcc-Cre infection, luciferase reporter, 44 h; hit rate 3.4% among 340,000; Potency, µM (series often up to 41.8 µM), for the others: top-dose activity change, negative = inhibition, usual class: inhibitors; AID 651820; active = well fitted inhibition curve with a large enough effect; inconclusive = small, poorly fitted or top-dose-only effect, or another doubt; inactive = no such curve, though single readings can be large or run the other way; note: potency is the fitted concentration of half-maximal effect
#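 Cells seeded at 1,000/well and cultured 4 h, then compounds added followed by HCVcc-Cre virus (~0.5 moi). After 44 h further culture, luciferase substrate was added, plates held 15 min at room temperature, and luminescence read for 15 sec.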
# HCMV inh – human cytomegalovirus inhibition; HFF cells, HCMV-luciferase reporter, 72 h; stronger effect = lower value; activity change, negative = inhibition, % at 57.5 µM; hit rate 4.5% among 410,000; AID 1259415; in the data active = activity change below about -60%; inconclusive = no clear call, values can overlap the other calls; inactive = above about -39%
#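 Two compound doses tested in HFFs infected with HCMV-luciferase, MOI 1 PFU/cell, 72 h at 37C. Lysate luminescence read with OneGlo; data normalized against buffer-only and 10uM Salinomycin inhibitor controls.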
# MARV entry inh – blocks Marburg virus binding to or entry into cells; Marburg virus pseudotyped entry inhibition, cell reporter; Potency, µM (highest dose often 37.8 µM), for the others: at the highest dose activity change, negative = inhibition, usual class: inhibitors; hit rate 1.8% among 300,000; calls by dose curve; tested in HEK293 cells; note: potency is the fitted concentration of half-maximal effect
# Vaccinia Venus – inhibitors of vaccinia virus (Venus reporter); Vaccinia virus Venus reporter expression, fluorescence; Potency, µM (series often up to 36.5 µM), inactives show at the highest dose activity change, negative = inhibition, actives largely listed as inhibitors; hit rate 0.46% among 330,000; AID 720580; calls by dose curve; tested in A549 cells; note: potency is the fitted concentration of half-maximal effect; nearly all actives have a fitted effect of over 30% in size
# VACV mCherry inh – inhibitors of vaccinia virus infection (mCherry reporter signal) | hit rate 0.63% among 310,000 | Potency, µM (series often up to 36.5 µM), inactives show at the highest dose activity change, negative = inhibition, actives largely listed as inhibitors | Vaccinia virus mCherry reporter infection, fluorescence; calls by dose curve; tested in A549 cells; note: potency is the fitted concentration of half-maximal effect; nearly all actives have a fitted effect of over 35% in size
# Starred values were filed as active, the others as inactive; i = inactive; u = inconclusive; x = not tested or not shown; + = active, no number; [ ] = another dose, or the depositor's remark. % is set by controls: 0 for no effect and ±100 for the full control effect.
SMILES,Lassa entry inh,HCV inh,HCMV inh,MARV entry inh,Vaccinia Venus,VACV mCherry inh
COc1ccc(CC2S/C(=N/N=C/c3ccccc3O)NC2=O)cc1 (centres undefined),x,u,u,x,0%,u
COc1ccc(NC(=O)CSC2=Nc3ccccc3C3=NC(CCC(=O)NCc4cccs4)C(=O)N23)cc1 (centres undefined),5%[46.1 µM],x,-73*,x,-20%,-26%
COc1cc(/C=C/c2nc3cc(Cl)ccc3c(=O)n2-c2cccc(C(F)(F)F)c2)cc(OC)c1OC,-1%[46.1 µM],x,-2,x,-9%,-9%
COc1ccc(N(Cc2cc(=O)[nH]c3ccccc23)C(=O)CCl)cc1,u,u,-101*,u,-27%,-19%
COc1ccc(C(=O)Nc2ncnc3nc[nH]c23)cc1,x,x,x,x,-14%,-9%
O=C(c1ccccc1-n1cccn1)N1CCOc2ccc(CN3CCOCC3)cc2C1,x,x,x,x,14%,-1%
C[C@@]1(c2ccco2)NC(=O)NC1=O,x,x,x,10%,x,x
COC(=O)C1=C(C(=O)OC)[C@@H]2N(C)c3ccccc3[C@@]23C[C@@H](C(=O)OC)N(C(=O)Nc2cccc(C#N)c2)C3=N1,x,x,x,27%[14.2 µM],x,x
Fc1ccc(C(CCCn2nnc(-c3cccnc3)n2)c2ccc(F)cc2)cc1,-8%,u,-76*,u,u,u
CCCN(C(=O)CSc1cc(-c2ccccc2)c2ccc(OC)cc2n1)C1CCS(=O)(=O)C1 (centres undefined),3%,-15%,20,-8%,-13%,-13%
N#Cc1ccc(CSc2nnc(-c3ccccn3)n2-c2ccccc2)cc1,u,-1%,0,u,-25%,x
C/C(=N\NC(=O)c1ccc(Cl)cc1)c1cccs1,3.5µM*,0%,-5,u,u,-26%
Cc1ccc(NC(=O)c2ccccc2NS(=O)(=O)c2ccc(Cl)s2)cc1,u,11µM*,-98*,10µM*,u,u
O=C(CN(C(=O)c1nsc(Cl)c1Cl)c1ccc(F)cc1)NC1CCCC1,5%,6%,17,u,-8%,-14%
Cn1ncc(C(=O)N2CCN(c3ccccc3F)CC2)c1C1CCN(C(=O)OC(C)(C)C)CC1,u,x,u,x,-11%,-7%
CC(=O)c1cnc2cc(C)nn2c1C,0%,1%,51,-11%,-14%,x
Cc1ccc2c(c1)-c1c(ssc1=S)C(C)(C)N2C(=O)CSc1nncn1C,u,10µM*,-3,u,-26%,x
CCOc1cccc(CC(=O)NCc2ccc3c(c2)CCN3C(=O)c2cccc(C)c2)c1OCC,11µM*,x,-67*,u,u,u
Cc1cccc(NC(=O)c2ccc(Cl)c(S(=O)(=O)N3CCc4ccccc43)c2)n1,x,u,-65*,x,x,x
CCCCCCCCCCOC(=O)Cn1c(COc2ccc(Cl)cc2)[n+](C)c2ccccc21,x,u,-40,x,10µM*,u
COc1cc(OC)c2c(-c3ccccc3)cc(=O)oc2c1C(CC(=O)N1CCOCC1)c1ccc2c(c1)OCO2 (centres undefined),x,u,-94*,x,-18%,-7%
CCN(CC)S(=O)(=O)c1ccc(N2CCOCC2)c(NC(=O)C(=O)c2c(-c3ccccc3)cc3ccccn23)c1,u,14µM*,-27,u,x,x
COc1ccc(/C=C/c2ccc(=O)n(Cc3ccccc3)n2)cc1,5µM*,u,-8,-29%[46.1 µM],-20%,-10%
COc1ccc(NC(=O)C(Cl)=C(Cl)Cl)cn1,u,10µM*,0,u,-3%,-15%
C[C@H](CO)NS(=O)(=O)c1cc(Cl)ccc1F,5%[46.1 µM],x,x,x,x,x
SMILES,Lassa entry inh,HCV inh,HCMV inh,MARV entry inh,Vaccinia Venus,VACV mCherry inh
Cc1ccc(S(=O)(=O)Nc2ccc3c(c2)C(=O)N([C@H](C)CO)C[C@H](C)[C@@H](CN(C)C(=O)Nc2ccc(C(F)(F)F)cc2)O3)cc1,x,13µM*,11,x,-25%,-18%
CNc1ccc(Br)cc(C(=O)/C=C/c2ccc(OC)cc2)c1=O,-15%,34%,3,-17%,-6%,i
Cc1ccc(C(=O)Nc2cccc3[nH]c(C(F)(F)F)nc23)cc1,u,u,-96*,u,u,u
CC(C)c1c(C(=O)N2CCCCC2c2cccnc2)cnn1-c1nccc(-c2cccs2)n1 (centres undefined),x,x,x,x,-20%,u
O=C(Nc1ccncc1)C1COc2ccccc2O1 (centres undefined),18%,4%,-25,-1%,-6%,i
COc1ccc(-c2cc(C)nc3c(-c4ccccc4)cnn23)cc1,u,11µM*,37,-27%[46.1 µM],-11%,-13%
Cc1cccc(Nc2nc(N)nc(CN3CCC(C(N)=O)CC3)n2)c1C,6%,11%,31,11%,-1%,x
Cc1ccc(C=Nc2ccc(N(C)C)cc2)o1,u,3%,-76*,38%,-3%,-11%
CCn1c(COc2ccc(=O)n(-c3ccccc3)n2)nnc1SCc1ccc(C)cc1,u,9%,-14,-10%,x,x
O=C(Nc1ccc(Cl)cc1Cl)[C@@H]1CC=C[C@@H]2CCN(C3CCCCC3)C(=O)[C@@H]21,x,x,x,x,-7%,-1%
Cc1cccc(N2CCN(C(=O)COc3cc(=O)n(C)c4ccccc34)CC2)c1C,u,u,-23,-8%,x,x
O=C(c1ccc(O)c(Br)c1)c1cc(Br)ccc1O,-12%[46.1 µM],4%,-17,u,-15%,u
CC1=C(C(=O)N(C)C)CC(CC(=O)NC(c2ccccc2)c2ccccc2)C(=O)N1Cc1ccc(C(C)(C)C)cc1 (centres undefined),x,x,31,x,u,-13%
O=c1c2ccccc2nc(/C=C\c2cccc(Br)c2)n1-c1ccc(O)cc1,u,x,-92*,x,-15%,-22%
Oc1ccc(Cl)cc1C1C=C(c2ccc3c(c2)OCO3)NC(c2ccc(C(F)(F)F)cc2)N1 (centres undefined),x,x,x,x,-11%,16%
Cc1c(CCC(=O)O)c(=O)oc2c(C)c3occ(-c4ccc(Br)cc4)c3cc12,-30%,8%,-16,0%,-28%,-24%
Cc1ccc(Nc2nc(OC(C(F)(F)F)C(F)(F)F)nc(N3CCOCC3)n2)cc1,11%,-3%,-1,1µM*,-47%,x
COc1ccc(OC)c(N2CC(O)=C(c3nc4ccccc4s3)C2=N)c1,u,25µM*,-9,u,-26%,-9%
Cc1ccc(OCC(=O)N2CCC(C)CC2)c([N+](=O)[O-])n1,-3%,6%,46,17%,0%,-10%
Cc1ccc2nc(C3CCN(C(=O)NCc4ccccc4)CC3)[nH]c2c1,-17%[14.3 µM],x,-88*,11%,-13%,-24%
Cc1ccc(NC(=O)CCN2CCN(CCO)CC2)cc1C,u,x,-1,x,-5%,-15%
O=c1c2cc(Br)ccc2nc(-c2ccc([N+](=O)[O-])cc2)n1O,-8%,-11%,-39,u,-14%,-7%
COc1ccc(C2CC(=O)c3cc(-c4nc(-c5cccc([N+](=O)[O-])c5)cs4)c(=O)n(-c4ccccc4C)c3C2)cc1 (centres undefined),20%[46.1 µM],x,21,u,-13%,5%
CCn1nc(-c2ccccc2)c(-c2ccccc2)c(C(=O)Nc2ccc(NC(C)=O)cc2)c1=O,-4%[46.1 µM],x,-3,u,-6%,-10%
Cc1ccc(-n2nnnc2-c2cnc(N3CCCC3)nc2C(F)(F)F)cc1,u,11µM*,u,-12%,u,u
COc1ccc(NC(=S)Nc2ncccc2C)c(OC)c1,-39%,-13%,-63*,-29%,u,u

# Assay outcomes deposited in PubChem by National Center for Advancing Translational Sciences (NCATS).
